An excerpt weighted towards active compounds, which were near 2.7% of everything screened.
PAFAH2 inh – inhibitors of human PAFAH2; recombinant PAFAH2, FP-rhodamine activity probe, fluorescence polarization; Q99487; AID 492956; inhibition, % at 3.39 µM; hit rate 0.99% among 340,000;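 active = inhibition above the mean over all tested compounds plus 3 SD, cut at about 30% in these data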;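 note: inhibitors block probe labeling of enzyme so polarization drops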
PAFAH1B3 FP inh – PAFAH1B3 (human) inhibition; inhibition, % at 3.39 µM; AID 492972; hit rate 0.28% among 340,000; recombinant PAFAH1B3, FP-rhodamine probe, fluorescence polarization; Q15102;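 active = inhibition above the screen-wide average of all tested compounds plus 3 SD, cut at about 25% in these data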
Target sequence (Q15102 whole entry, looked up): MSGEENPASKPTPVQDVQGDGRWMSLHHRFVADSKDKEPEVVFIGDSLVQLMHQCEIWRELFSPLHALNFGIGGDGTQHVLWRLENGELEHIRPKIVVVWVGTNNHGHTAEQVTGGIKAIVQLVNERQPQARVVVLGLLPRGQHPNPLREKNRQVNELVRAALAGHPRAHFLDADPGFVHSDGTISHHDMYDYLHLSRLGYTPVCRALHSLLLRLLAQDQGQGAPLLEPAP
PAFAH1B2 FP inh – inhibitors of human PAFAH1B2. P68402. recombinant PAFAH1B2, FP-rhodamine activity probe, fluorescence polarization. inhibition, % at 3.39 µM. hit rate 1.2% among 340,000. AID 492953;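 active = inhibition above the mean of all tested compounds plus 3 SD, cut at about 24% in these data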
TCR CD3 inh – blocks the human TCR-CD3 interaction | hit rate 0.37% among 360,000 | AID 651800 | TAMRA-labeled TCR probe fluorescence, biochemical | inhibition, % at 9.4 µM; in the data active = inhibition above about 19%;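 note: recombinant mutant TCR 2C K166C tagged with TAMRA read by polarization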
pPAFAH inh – pPAFAH (human) enzyme inhibition; recombinant pPAFAH, FP-rhodamine probe fluorescence polarization; inhibition, % at 3.39 µM; AID 463082; hit rate 1.5% among 330,000; Q13093;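 active = inhibition above the mean inhibition across the screen plus 3 SD, cut at about 25% in these data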;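 note: inhibitors block binding of the rhodamine activity-based probe so polarization drops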
Hits are given with their value; – = inactive; · = no result shown; + = active, no number.

SMILES	PAFAH2 inh	PAFAH1B3 FP inh	PAFAH1B2 FP inh	TCR CD3 inh	pPAFAH inh
CCc1cccc(NC(=O)c2cc(OC)c(OC)c(OC)c2)c1	–	–	–	–	–
CN(Cc1ccccc1)C(=O)c1cccc(NC(=O)Cc2ccc(NC(=O)C3CCN(C(=O)C4CC4)CC3)cc2)c1	–	–	–	–	·
Cc1cc(C(=O)N/N=C/c2ccc([N+](=O)[O-])s2)n[nH]1	–	–	–	–	–
COc1cccc(C(=O)/C(C#N)=N/Nc2cccc(-c3ccnc(C)n3)c2)c1	–	–	–	–	32
COC(=O)c1cc2c(c3c4cc(F)ccc4n(S(=O)(=O)c4ccc(C)cc4)c13)C(=O)N(c1ccc(OC)cc1)C2	·	·	·	–	·
CCN(CC)CCn1c(SCC(=O)Nc2ccc3c(c2)CCC3)nc2ccccc2c1=O	–	–	25	–	–
O=S(=O)(Nc1cccc(-c2ccc(N3CCCCCC3)nn2)c1)c1cccc(F)c1	–	–	–	–	27
O=C(NCCCN1CCOCC1)c1cccc(NS(=O)(=O)c2ccc(Br)cc2)c1	–	–	25	–	–
COc1ccccc1CCn1cnc(-c2ccccc2OC)c1CC(C)C	·	·	·	–	·
N=C1/C(=C\c2ccc(Br)o2)C(=O)N=C2SC(CC(=O)N3CCOCC3)=NN12	–	–	–	–	–
O=C(O)C1=CC[C@@H](c2ccc(Cl)cc2)N(S(=O)(=O)c2ccc(Cl)cc2)[C@H]1c1ccc(Br)cc1	–	–	88	–	–
Cc1nn(-c2ccccc2)c2nc(N)c(C#N)c(-c3ccc(O)c(O)c3)c12	–	32.3	–	–	30.8
CCOC(=O)CSc1nnc(NC(=O)CN2CCN(C=O)CC2)s1	–	–	52	–	–
CCCCc1c(-c2ccccc2OC)ncn1Cc1ccc(Br)cc1	·	·	·	–	·
Cc1c2cnn(CC(=O)Nc3c(F)c(F)cc(F)c3F)c(=O)c2c(C)n1Cc1ccccc1F	–	–	–	–	27
O=C(NCCCN1CCCC1=O)c1cc(NS(=O)(=O)c2ccc(F)cc2)cc(NS(=O)(=O)c2ccc(F)cc2)c1	–	–	–	–	34
CCn1c(CNS(=O)(=O)c2ccc(Br)cc2)n[nH]c1=S	–	–	–	–	–
Cc1c(C(=O)NNC(=O)c2csc(N3CCOCC3)n2)oc2ccc(Br)cc12	·	·	·	–	·
O/N=C1/C2C3C(Br)C4C5CC(C1C53)C24 (stereo not given)	–	–	29	–	–
CNC(=O)c1cc(C(=O)c2ccc(Cl)cc2)c(Br)[nH]1	–	–	36.7	–	–
COc1ccccc1CCn1cnc(-c2ccccc2)c1CC(C)C	·	·	·	–	·
COc1ccc(N2C(=O)c3n[nH]c(C)c3C2c2cccc(C(F)(F)F)c2)cc1 (stereo not given)	·	·	·	–	·
O=C(COC(=O)c1ncc(Cl)c(Cl)c1Cl)Nc1ccccc1OC(F)F	–	–	–	–	25
COc1ccc(NC(=O)N(C)C[C@@H]2OCc3ccccc3-c3c(n(C)c4ccccc34)C(=O)N([C@H](C)CO)C[C@H]2C)c(OC)c1	·	·	·	–	·
O=C(NCCSc1ncc(-c2ccc(F)cc2)[nH]1)c1ccc2c(c1)OCO2	–	–	33	–	–
SMILES	PAFAH2 inh	PAFAH1B3 FP inh	PAFAH1B2 FP inh	TCR CD3 inh	pPAFAH inh
Cc1[nH]nc2c1C(c1ccccc1)N(c1ccccc1)C2=O (stereo not given)	·	·	·	–	·
O=C(COC(=O)COc1ccccc1)NC12CC3CC(CC(C3)C1)C2	–	–	25	–	–
Cc1cc(Oc2ncccc2[N+](=O)[O-])c2cc(Cl)ccc2n1	–	–	–	–	26
CCN(CC)c1ccc2c(-c3ccc(S(=O)(=O)O)cc3S(=O)(=O)[O-])c3ccc(=[N+](CC)CC)cc-3oc2c1	+	+	174	·	173
Oc1ccc(/C=N/N(c2ccccc2)c2ccccc2)cc1O	–	–	–	–	68.9
COc1ccc(-c2cc3cc(C(=O)O)ccn3c2C(=O)c2ccccc2)cc1	–	–	–	–	–
Cc1ccc(-n2c(SCC(=O)Nc3ccc(Cl)cc3)nc(O)cc2=O)cc1	–	–	–	–	–
CC(C)Cc1nnc(NC(=O)C2CSC3(C)CCC(=O)N23)s1 (stereo not given)	–	–	–	–	–
O=C(NCc1ccccc1)c1cccc(COc2ccc3c(c2)CCC3)c1	–	–	–	–	–
C=CCn1c(SCC(=O)c2ccc(O)c(O)c2)nnc1-c1ccccc1OC	–	–	–	–	27
CC1CC(C)CN(C(=O)c2cccc3c2-c2ccccc2C3=O)C1 (stereo not given)	–	–	28	–	–
O=C(COC(=O)CC12CC3CC(CC(C3)C1)C2)Nc1ncc(Cl)cc1Cl	–	–	–	–	27
Cc1cc(C)n2c(SCC(=O)N(CCC#N)c3ccc4c(c3)OCCO4)nnc2n1	·	·	·	–	·
Cn1cccc1C(=O)NCc1ccccn1	–	–	–	–	·

Screening results deposited in PubChem BioAssay by The Scripps Research Institute Molecular Screening Center.
